Reference: PMC11006913

Each sequence was assayed against HOXA4 (Homo sapiens, UniProt Q00056 201-287) (assay: PBM; 200 nM protein, PBS). Settings: dsDNA, one strand shown.
Sequence of HOXA4 (Homo sapiens, UniProt Q00056 201-287) (Q00056 201-287): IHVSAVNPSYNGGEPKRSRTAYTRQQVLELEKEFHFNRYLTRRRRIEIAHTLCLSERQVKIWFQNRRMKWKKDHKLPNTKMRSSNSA

Row | Sequence | binding signal
1 | GGCGAGCC | 9.66 upbm affinity estimate (log intensity, higher = more binding, comparable within an allelic series)
2 | CCGGCACG | 9.85 upbm affinity estimate (log intensity, higher = more binding, comparable within an allelic series)
3 | AGGGCGAG | 9.74 upbm affinity estimate (log intensity, higher = more binding, comparable within an allelic series)
4 | AGCTCCCC | 9.78 upbm affinity estimate (log intensity, higher = more binding, comparable within an allelic series)
5 | AACGAATT | 11.6 upbm affinity estimate (log intensity, higher = more binding, comparable within an allelic series)
6 | CACACCGG | 9.76 upbm affinity estimate (log intensity, higher = more binding, comparable within an allelic series)
7 | ACCTGCCG | 9.98 upbm affinity estimate (log intensity, higher = more binding, comparable within an allelic series)
8 | AGTCCCCG | 9.89 upbm affinity estimate (log intensity, higher = more binding, comparable within an allelic series)
9 | CACGGTGC | 9.75 upbm affinity estimate (log intensity, higher = more binding, comparable within an allelic series)
10 | CAGGGGGA | 9.87 upbm affinity estimate (log intensity, higher = more binding, comparable within an allelic series)
11 | AAGCTAAT | 12.3 upbm affinity estimate (log intensity, higher = more binding, comparable within an allelic series)
12 | CACCCTGG | 9.78 upbm affinity estimate (log intensity, higher = more binding, comparable within an allelic series)
13 | ATATTGAG | 10.9 upbm affinity estimate (log intensity, higher = more binding, comparable within an allelic series)
14 | CTCCCACC | 9.74 upbm affinity estimate (log intensity, higher = more binding, comparable within an allelic series)
15 | CCTGGGCG | 9.75 upbm affinity estimate (log intensity, higher = more binding, comparable within an allelic series)
16 | AATCCCCC | 9.87 upbm affinity estimate (log intensity, higher = more binding, comparable within an allelic series)
17 | AATCGATG | 11.7 upbm affinity estimate (log intensity, higher = more binding, comparable within an allelic series)
18 | CCTCCGTC | 9.63 upbm affinity estimate (log intensity, higher = more binding, comparable within an allelic series)
19 | ACCCGTAG | 9.84 upbm affinity estimate (log intensity, higher = more binding, comparable within an allelic series)
20 | GATTTATA | 11.4 upbm affinity estimate (log intensity, higher = more binding, comparable within an allelic series)

Row | Sequence | binding signal
21 | GGACTCCC | 9.84 upbm affinity estimate (log intensity, higher = more binding, comparable within an allelic series)
22 | AATTGTTC | 11.9 upbm affinity estimate (log intensity, higher = more binding, comparable within an allelic series)
23 | CCTCCAGC | 9.83 upbm affinity estimate (log intensity, higher = more binding, comparable within an allelic series)
24 | AACATTAG | 12.4 upbm affinity estimate (log intensity, higher = more binding, comparable within an allelic series)
25 | CCAGCCGG | 9.56 upbm affinity estimate (log intensity, higher = more binding, comparable within an allelic series)
26 | CAATCACG | 11.2 upbm affinity estimate (log intensity, higher = more binding, comparable within an allelic series)
27 | CCTCGTCC | 9.86 upbm affinity estimate (log intensity, higher = more binding, comparable within an allelic series)
28 | CTAATCTA | 12 upbm affinity estimate (log intensity, higher = more binding, comparable within an allelic series)
29 | ACGTTAAT | 12.9 upbm affinity estimate (log intensity, higher = more binding, comparable within an allelic series)
30 | CATGATTA | 12.6 upbm affinity estimate (log intensity, higher = more binding, comparable within an allelic series)
31 | CCCATGGC | 9.77 upbm affinity estimate (log intensity, higher = more binding, comparable within an allelic series)
32 | CCAGCGGG | 9.72 upbm affinity estimate (log intensity, higher = more binding, comparable within an allelic series)
33 | TAAAATTA | 12.2 upbm affinity estimate (log intensity, higher = more binding, comparable within an allelic series)
34 | ACGTTTAG | 11 upbm affinity estimate (log intensity, higher = more binding, comparable within an allelic series)
35 | ATAAATCG | 11.5 upbm affinity estimate (log intensity, higher = more binding, comparable within an allelic series)
36 | GAGTAATA | 11.7 upbm affinity estimate (log intensity, higher = more binding, comparable within an allelic series)
37 | ACCCTAGG | 9.97 upbm affinity estimate (log intensity, higher = more binding, comparable within an allelic series)
38 | GACCCCCC | 9.7 upbm affinity estimate (log intensity, higher = more binding, comparable within an allelic series)
39 | CAGACCTC | 9.81 upbm affinity estimate (log intensity, higher = more binding, comparable within an allelic series)
40 | CAATTTAG | 12.1 upbm affinity estimate (log intensity, higher = more binding, comparable within an allelic series)

These sequences were tested against HOXA4 (Homo sapiens, UniProt Q00056 201-287, W262F) (assay: PBM; 200 nM protein, PBS). Settings: dsDNA, one strand shown.
Sequence of HOXA4 (Homo sapiens, UniProt Q00056 201-287, W262F) (Q00056 201-287 W262F): as the sequence (Q00056 201-287) above, with W62F counted along it

Row | Sequence | binding signal
41 | GGCGAGCC | 9.76 upbm affinity estimate (log intensity, higher = more binding, comparable within an allelic series)
42 | CCGGCACG | 9.93 upbm affinity estimate (log intensity, higher = more binding, comparable within an allelic series)
43 | AGGGCGAG | 9.91 upbm affinity estimate (log intensity, higher = more binding, comparable within an allelic series)
44 | AGCTCCCC | 9.81 upbm affinity estimate (log intensity, higher = more binding, comparable within an allelic series)
45 | CACACCGG | 9.81 upbm affinity estimate (log intensity, higher = more binding, comparable within an allelic series)
46 | ACCTGCCG | 9.88 upbm affinity estimate (log intensity, higher = more binding, comparable within an allelic series)
47 | AGTCCCCG | 9.99 upbm affinity estimate (log intensity, higher = more binding, comparable within an allelic series)
48 | CACGGTGC | 9.86 upbm affinity estimate (log intensity, higher = more binding, comparable within an allelic series)
49 | CAGGGGGA | 9.7 upbm affinity estimate (log intensity, higher = more binding, comparable within an allelic series)
50 | CACCCTGG | 9.87 upbm affinity estimate (log intensity, higher = more binding, comparable within an allelic series)
51 | CTCCCACC | 9.88 upbm affinity estimate (log intensity, higher = more binding, comparable within an allelic series)
52 | CCTGGGCG | 9.8 upbm affinity estimate (log intensity, higher = more binding, comparable within an allelic series)
53 | AATCCCCC | 9.73 upbm affinity estimate (log intensity, higher = more binding, comparable within an allelic series)
54 | CCTCCGTC | 9.84 upbm affinity estimate (log intensity, higher = more binding, comparable within an allelic series)
55 | ACCCGTAG | 9.82 upbm affinity estimate (log intensity, higher = more binding, comparable within an allelic series)
56 | GGACTCCC | 9.79 upbm affinity estimate (log intensity, higher = more binding, comparable within an allelic series)
57 | CCTCCAGC | 9.76 upbm affinity estimate (log intensity, higher = more binding, comparable within an allelic series)
58 | AACATTAG | 10.7 upbm affinity estimate (log intensity, higher = more binding, comparable within an allelic series)
59 | CCAGCCGG | 9.77 upbm affinity estimate (log intensity, higher = more binding, comparable within an allelic series)
60 | CAATCACG | 10.5 upbm affinity estimate (log intensity, higher = more binding, comparable within an allelic series)
61 | CCTCGTCC | 9.98 upbm affinity estimate (log intensity, higher = more binding, comparable within an allelic series)
62 | ACGTTAAT | 11 upbm affinity estimate (log intensity, higher = more binding, comparable within an allelic series)
63 | CATGATTA | 10.8 upbm affinity estimate (log intensity, higher = more binding, comparable within an allelic series)
64 | CCCATGGC | 9.85 upbm affinity estimate (log intensity, higher = more binding, comparable within an allelic series)
65 | CCAGCGGG | 9.76 upbm affinity estimate (log intensity, higher = more binding, comparable within an allelic series)
66 | ACCCTAGG | 9.92 upbm affinity estimate (log intensity, higher = more binding, comparable within an allelic series)
67 | GACCCCCC | 9.59 upbm affinity estimate (log intensity, higher = more binding, comparable within an allelic series)
68 | CAGACCTC | 9.9 upbm affinity estimate (log intensity, higher = more binding, comparable within an allelic series)
